MCF10A rereplic: induces DNA re-replication in MCF 10a normal breast cells; MCF 10A DNA re-replication, Hoechst nuclear intensity, 48 h; Potency, µM (doses to about 46.1 µM), for inactives: top-dose activity, positive = re-replication, most hits filed as activators; 350,000 tested, 2.9% active; further: potency means the concentration at half of the fitted maximal effect; % of control where 0% means no effect; nearly all actives have a fitted effect of over 50% in size
SW480 rerep: induces DNA re-replication in SW480 colon adenocarcinoma cells. SW480 DNA re-replication, Hoechst DNA content imaging, 48 h. Potency, µM (doses to about 46.1 µM), inactives show top-dose re-replication activation, hits mostly activators. 340,000 tested, 1.8% active; further: potency means the concentration at half of the fitted maximal effect; % of control where 0% means no effect; nearly all actives have a fitted effect of over 55% in size
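Quantitative HTS format with DMSO vehicle controls; 48 hr drug incubation at 37 C, then 40 min Hoechst staining and scanning imager measurement at 405 nm excitation.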
TDP1 cell CPT: growth inhibition of DT40 Tdp1-/-;hTDP1 cells with camptothecin (screen for TDP1 inhibitors); AID 686979; chicken DT40 Tdp1-/-;hTDP1 cells + 20 nM CPT, ATP luminescence, 48 h; 420,000 tested, 12% active; Potency, µM (series often up to 46.2 µM), without a hit: at the top dose activity change, negative = growth inhibition, most hits filed as inhibitors; further: potency means the concentration at half of the fitted maximal effect; on the % scale 0 is the no-effect control and ±100 the full control effect; nearly all actives have a fitted effect of over 55% in size
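Chicken DT40 Tdp1-/- cells stably complemented with human TDP1 were seeded at 400 cells/well in medium containing 20 nM camptothecin, exposed to pin-transferred compounds, and grown at 37 °C for at least 48 hr. Viability was read as ATP luminescence.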
TDP1 cell noCPT: qHTS for Inhibitors of human tyrosyl-DNA phosphodiesterase 1 (TDP1): qHTS in cells in absence of CPT; DT40 Tdp1-/- hTDP1 cells, no CPT, ATP luminescence, 48 h; Potency, µM (top dose mostly 46.2 µM), inactives show top-dose activity change, negative = growth inhibition, usual class: inhibitors; 420,000 tested, 15% active; AID 686978, 2013; further: potency means the concentration at half of the fitted maximal effect; on the % scale 0 is the no-effect control and ±100 the full control effect; nearly all actives have a fitted effect of over 55% in size
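Growth kinetics read by CellTiter-Glo luminescence after ≥48 hr at 37 °C. Cells: DT40 Tdp1-/- stably carrying human TDP1, 400 per well, compound exposure in the absence of CPT (DMSO vehicle).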
IL-1B inflam inh: inhibitors of inflammasome signaling (IL-1 beta secretion). 360,000 tested, 4.7% active. THP-1 LPS/ATP IL-1B secretion, AlphaLISA, 16 h; stronger effect = lower value. activity change, % at 57.5 µM; in the data active means activity change below about -50%; inconclusive means mostly about -30% to -49%; further: on the % scale 0 is the no-effect control and ±100 the full control effect
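THP-1 cells pretreated 1 hr with compounds (up to 57.5 uM final), then stimulated with LPS (250 ng/mL final) plus ATP (1.25 mM final); secreted IL-1B measured by AlphaLISA after 16 hr, decreased signal indicating inhibition.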
Chronic BCR inh: inhibitors of chronic active B-cell receptor signaling; ABC-DLBCL IkBa-CBG/CBR reporter, luminescence ratio, 4 h; 340,000 tested, 0.05% active; Potency, µM (doses to about 46.1 µM), for inactives: at the highest dose activity change, negative = inhibition, hits mostly inhibitors; active means well fitted inhibition curve with a large enough effect in the signal ratio, with a control signal flat, not every such curve was filed as active; inconclusive means small, poorly fitted or top-dose-only effect, or effect the other way, or a change in a side signal; the % refers to the signal ratio;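 further: potency means the concentration at half of the fitted maximal effect; plate controls were basal doxycycline-induced cells for no effect and cells given 10 µM MG132 for full effect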
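TMD8 ABC-DLBCL cells carrying doxycycline-inducible green luciferase fused to IkappaBalpha plus unfused red luciferase were exposed to compounds (up to 46 uM) for 4 hrs at 37C. Activity came from the overlap-corrected green/red luminescence ratio.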
The depositor's hits bear a star; ! = not confirmed by another sample. The list is not random: actives were taken first. Their share in the collection is about 19%. Unless noted, the call rests on the fitted dose curve; in most records, active means well fitted curve in the direction sought with a large enough effect; inconclusive means small, poorly fitted or top-dose-only effect, or another doubt; inactive means no such curve, though single readings can be large; an effect the other way counts as inactive or inconclusive.

How did O=S(=O)(c1cccc2cccnc12)N1CCN(Cc2ccccc2)CC1 do in these assays?
MCF10A rereplic: -3%; SW480 rerep: -2%; TDP1 cell CPT: 4%; TDP1 cell noCPT: -8%; IL-1B inflam inh: 32; Chronic BCR inh: -14%

How did CCOc1ccc(OCC)c(NC(=O)CN(c2ccc(C)cc2)S(=O)(=O)c2c(C)noc2C)c1 do in these assays?
MCF10A rereplic: -3%; SW480 rerep: -6%; TDP1 cell CPT: inconclusive; TDP1 cell noCPT: 23µM*; IL-1B inflam inh: -8; Chronic BCR inh: inconclusive

How did COc1ccc(C(=O)N(Cc2ccc(C(C)C)cc2)C2CCS(=O)(=O)C2)cc1 (configuration not stated) do in these assays?
TDP1 cell CPT: inconclusive; TDP1 cell noCPT: 15µM*

What do the screens show for `Cc1ccc(NC(=O)CNC(C)c2ccccc2)cc1` (configuration not stated)?
MCF10A rereplic: 1%; SW480 rerep: 0%; TDP1 cell CPT: -24%; TDP1 cell noCPT: -12%; IL-1B inflam inh: 33; Chronic BCR inh: inconclusive

How did CCOc1ccc2nc(N3CCCC(C(=O)NCCCN4C(C)CCCC4C)C3)sc2c1 (configuration not stated) do in these assays?
MCF10A rereplic: inconclusive; SW480 rerep: inconclusive; TDP1 cell CPT: inconclusive; TDP1 cell noCPT: inconclusive; IL-1B inflam inh: -70*; Chronic BCR inh: -15%

How did Cc1ccc(NC(=S)C2=C(O)c3ccccc3N(C)S2(=O)=O)cc1 do in these assays?
MCF10A rereplic: 9%; SW480 rerep: -4%; TDP1 cell CPT: inconclusive; TDP1 cell noCPT: 21µM*; IL-1B inflam inh: 44; Chronic BCR inh: inconclusive

What do the screens show for `O=C(CC(SCCO)c1ccc([N+](=O)[O-])cc1)c1ccco1` (configuration not stated)?
MCF10A rereplic: 16%; SW480 rerep: 26%; TDP1 cell CPT: -93%; TDP1 cell noCPT: 15µM*; IL-1B inflam inh: inconclusive; Chronic BCR inh: 1%

How did Cc1cc(C(=O)N2CCOCC2)n(-c2ccccc2)n1 do in these assays?
MCF10A rereplic: 24%; SW480 rerep: 11%; TDP1 cell CPT: 0%; TDP1 cell noCPT: -5%; IL-1B inflam inh: 24; Chronic BCR inh: 1%

How did OC(c1ccc(Cl)c(Cl)c1)c1ncc(-c2ccccc2F)[nH]1 (configuration not stated) do in these assays?
TDP1 cell CPT: inconclusive; TDP1 cell noCPT: inconclusive; IL-1B inflam inh: -6

Results for Cc1cc(C)n(-c2nnc(Nc3ccc(C)c(C)c3)c3ccccc23)n1 ?
TDP1 cell CPT: inconclusive; TDP1 cell noCPT: -15%

What do the screens show for `CCN1C(=O)[C@H]2[C@@H](c3ccc(-c4ccc(C(C)=O)cc4)cc3)N3CCCC[C@@]3(C(=O)OC)[C@H]2C1=O`?
MCF10A rereplic: 22%; SW480 rerep: inconclusive; TDP1 cell CPT: inconclusive; TDP1 cell noCPT: 12µM*; IL-1B inflam inh: -20; Chronic BCR inh: 2%

What do the screens show for `COc1ccc(/C=N/NC(N)=S)cc1`?
MCF10A rereplic: inconclusive; SW480 rerep: 1%; TDP1 cell CPT: inconclusive; TDP1 cell noCPT: inconclusive; IL-1B inflam inh: 1; Chronic BCR inh: inconclusive

How did COC(=O)[C@@]1(C(C)C)N=C(c2cc(OC)c(OC)c(OC)c2)[C@]2(O1)C(=O)N(Cc1ccc(OC)cc1)c1ccc(Br)cc12 do in these assays?
TDP1 cell CPT: 6%; TDP1 cell noCPT: 1%; IL-1B inflam inh: 0

Results for CCC1CCCCN1c1cc(C)nc2cc(-c3cccc(C)c3)nn12 (configuration not stated) ?
MCF10A rereplic: 3.5µM*; SW480 rerep: inconclusive; TDP1 cell CPT: inconclusive; TDP1 cell noCPT: 13µM*; IL-1B inflam inh: -99*; Chronic BCR inh: inconclusive

Results for COc1ccc(/C=C2\SC(=O)N(CCC(=O)N3CCCCC3CCO)C2=O)cc1 (configuration not stated) ?
MCF10A rereplic: 4%; SW480 rerep: -14%; TDP1 cell CPT: inconclusive; TDP1 cell noCPT: 21µM*; IL-1B inflam inh: -17; Chronic BCR inh: inconclusive

What do the screens show for `CCOc1ccc(NS(=O)(=O)c2ccc(C(=O)NCC(c3ccco3)N3CCCCC3)cc2)cc1` (configuration not stated)?
TDP1 cell CPT: inconclusive; TDP1 cell noCPT: inconclusive; IL-1B inflam inh: -11

How did CCOc1ccccc1CNC(=O)c1c(C)oc2ncnc(N3CCOCC3)c12 do in these assays?
TDP1 cell CPT: -1%; TDP1 cell noCPT: -7%

What do the screens show for `Nc1ccccc1SC(CC(=O)c1ccccc1)c1cccc([N+](=O)[O-])c1` (configuration not stated)?
TDP1 cell CPT: 16µM*; TDP1 cell noCPT: 5.2µM*; IL-1B inflam inh: -104*

How did O=C(NCC(=O)N1CCCCCC1)c1ccc(OC(F)F)cc1 do in these assays?
MCF10A rereplic: 0%; SW480 rerep: -5%; TDP1 cell CPT: 3%; TDP1 cell noCPT: -7%; IL-1B inflam inh: -4; Chronic BCR inh: 16%

Results for O=C(CCCCCn1c(=O)[nH]c2ccccc2c1=O)N1CCN(c2ccc(Cl)cc2)CC1 ?
TDP1 cell CPT: inconclusive; TDP1 cell noCPT: inconclusive; Chronic BCR inh: -13%

What do the screens show for `Cn1c(=O)c2c(nc(N3CCCC3)n2CC(O)CO)n(C)c1=O` (configuration not stated)?
MCF10A rereplic: 5%; SW480 rerep: 0%; TDP1 cell CPT: -12%; TDP1 cell noCPT: -5%; IL-1B inflam inh: 0; Chronic BCR inh: 1%

What do the screens show for `CN(CC(=O)NCCc1ccc(Cl)cc1)S(=O)(=O)c1ccc2c(c1)c(=O)n(C)c(=O)n2C`?
MCF10A rereplic: 6%; SW480 rerep: -14%; TDP1 cell CPT: inconclusive; TDP1 cell noCPT: inconclusive; IL-1B inflam inh: -7; Chronic BCR inh: 2%

What do the screens show for `Cc1ccc(C)c(NC(=O)CN(C)C(=O)c2ccc3[nH]c4c(c3c2)CC(C)CC4)c1` (configuration not stated)?
MCF10A rereplic: 16%; SW480 rerep: 6%; TDP1 cell CPT: inconclusive; TDP1 cell noCPT: inconclusive; IL-1B inflam inh: -54*; Chronic BCR inh: 26%

How did CCOC(=O)C1=C(c2ccccc2)NC(SC)=C(C#N)C1c1ccco1 (configuration not stated) do in these assays?
MCF10A rereplic: 1%; SW480 rerep: 4%; TDP1 cell CPT: 18µM*; TDP1 cell noCPT: 21µM*; IL-1B inflam inh: 1; Chronic BCR inh: inconclusive

How did CC(C)CC1Nc2ncnc(N3CCN(c4ccccn4)CC3)c2N(Cc2ccc(Cl)cc2)C1=O (configuration not stated) do in these assays?
MCF10A rereplic: 81%; SW480 rerep: 13%; TDP1 cell CPT: inconclusive; TDP1 cell noCPT: 23µM*; IL-1B inflam inh: -70*!; Chronic BCR inh: -1%

What do the screens show for `CCCN(CCC)CCNC(=O)C1CCN(S(=O)(=O)c2cccc3nsnc23)CC1`?
MCF10A rereplic: 1%; SW480 rerep: 8%; TDP1 cell CPT: 8%; TDP1 cell noCPT: 2%; IL-1B inflam inh: 11; Chronic BCR inh: 1%

How did CN1CCN(C2=NC(=O)/C(=C/c3cn[nH]c3-c3ccccc3)S2)CC1 do in these assays?
MCF10A rereplic: -3%; SW480 rerep: -20%; TDP1 cell CPT: inconclusive; TDP1 cell noCPT: inconclusive; IL-1B inflam inh: inconclusive; Chronic BCR inh: inconclusive

What do the screens show for `COC(=O)C1=C(C)N(Cc2ccccc2)C(=NCc2ccc(OC)cc2)N[C@H]1c1ccccc1`?
MCF10A rereplic: inconclusive; SW480 rerep: 0%; TDP1 cell CPT: 7.3µM*; TDP1 cell noCPT: 8.2µM*; IL-1B inflam inh: -52*; Chronic BCR inh: inconclusive

Assay outcomes from PubChem.
